# DT40 TDP1 CPT: growth inhibition of DT40 Tdp1-/-;hTDP1 cells with camptothecin (screen for TDP1 inhibitors); hit rate 12% among 420,000; AID 686979; chicken DT40 Tdp1-/-;hTDP1 cells + 20 nM CPT, ATP luminescence, 48 h; Potency, µM (series often up to 46.2 µM), without a hit: at the highest dose activity change, negative = growth inhibition, most hits filed as inhibitors; further: potency means the concentration at half of the fitted maximal effect; nearly all actives have a fitted effect of over 55% in size
#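 Cell growth measured by CellTiter-Glo luminescence after a minimum 48 h, 37 C compound exposure with 20 nM CPT in Tdp1-knockout DT40 cells stably expressing hTDP1, seeded 400/well; qHTS titration format.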
# IL1B secr inh: inflammasome signaling inhibition, IL-1 beta readout. activity change, % at 57.5 µM. AID 743279. THP-1 LPS/ATP IL-1B secretion, AlphaLISA, 16 h; hits give low values. hit rate 4.7% among 360,000; in the data active means activity change below about -50%; inconclusive means mostly about -30% to -49%
#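 THP-1 cells pretreated 1 hr with compounds (up to 57.5 uM final), then stimulated with LPS (250 ng/mL final) plus ATP (1.25 mM final); secreted IL-1B measured by AlphaLISA after 16 hr, decreased signal indicating inhibition.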
# Six1-Eya2 blk: Six1/Eya2 interaction inhibition; AlphaScreen GST-Six1/His-Eya2 binding, biochemical; hits give low values; activity change, % (test concentration not listed); Q15475+O00167; hit rate 0.56% among 360,000; in the data active means activity change below about -65%; inconclusive means mostly about -30% to -63%
#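 Homogeneous AlphaScreen proximity assay pairing GST-Six1 with His-tagged Eya2 (added as 5X mix: 250 nM and 500 nM) in 50 mM Tris pH 8.0, 300 mM NaCl, 1 mM TCEP. Glutathione donor and nickel acceptor beads; 1 h, 37 °C, dark.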
# TDP1 inh: TDP1 (human) enzyme inhibition; recombinant TDP1, AlphaScreen DNA substrate cleavage; Potency, µM (highest dose often 130 µM), without a hit: at the top dose activity change, negative = inhibition, most hits filed as inhibitors; AID 485290; hit rate 0.28% among 350,000; Q9NUW8; further: potency means the concentration at half of the fitted maximal effect; nearly all actives have a fitted effect of over 40% in size
#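 Recombinant E. coli-expressed Tdp1 (1 nM) preincubated with compound 15 min at RT, then 5'-biotin/3'-phosphotyrosine-FITC DNA substrate (15 nM) added for 5 min. AlphaScreen beads (10 ug/ml) added, 10 min RT; tyrosine-FITC cleavage read as signal loss.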
# DT40 TDP1 no CPT: qHTS for Inhibitors of human tyrosyl-DNA phosphodiesterase 1 (TDP1): qHTS in cells in absence of CPT; AID 686978, 2013; Potency, µM (top dose mostly 46.2 µM), for inactives: top-dose activity change, negative = growth inhibition, usual class: inhibitors; DT40 Tdp1-/- hTDP1 cells, no CPT, ATP luminescence, 48 h; hit rate 15% among 420,000; further: potency means the concentration at half of the fitted maximal effect; nearly all actives have a fitted effect of over 55% in size
#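 Readout: luminescence from CellTiter-Glo after 30 min in the dark at RT. Cells: DT40 Tdp1-/- with stable hTDP1, 400/well. Exposure: compounds alone, ≥48 hr, 37 °C.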
# CtBP-E1A inh: inhibitors of CtBP/E1A interaction; AlphaScreen GST-E1A/His-CtBP binding, 1536-well; hits give low values; activity change, % (concentration not given with the values); hit rate 0.49% among 340,000; in the data active means activity change below about -65%; inconclusive means mostly about -30% to -63%
#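 Protein mix (5X: 125 nM each GST-E1A, His-CtBP) was incubated with pinned compound 2 h at 37 deg C in dark, in 50 mM Tris pH 8.0 buffer with 300 mM NaCl. Glutathione donor and nickel acceptor beads followed; AlphaScreen signal read after 1 h.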
# The depositor's hits bear a star; ? = inconclusive; / = not tested or not shown; [ ] = remark or other dose. Most compounds without a hit are left out; they make up all but 18% or so of the library. Unless noted, the call rests on the fitted dose curve; in most records, active means well fitted curve in the direction sought with a large enough effect; inconclusive means small, poorly fitted or top-dose-only effect, or another doubt; inactive means no such curve, though single readings can be large; an effect the other way counts as inactive or inconclusive. On the % scale 0 is the no-effect control and ±100 the full control effect.
SMILES,DT40 TDP1 CPT,IL1B secr inh,Six1-Eya2 blk,TDP1 inh,DT40 TDP1 no CPT,CtBP-E1A inh
N#Cc1ccsc1NC(=O)CN1C(=O)NC2(CCCCC2)C1=O,2%,20,0,/,21%,-5
O=C(Cn1c(=O)oc2cccnc21)Nc1ccccc1Oc1ccc(Cl)cc1Cl,-4%,-71*,-8,/,-17%,6
Cc1ccccc1OCC(O)Cn1c(NCc2ccco2)nc2c1c(=O)n(C)c(=O)n2C (stereo not given),12µM*,19,-17,-4%,10µM*,-10
CC(C)Sc1nc(N2CCOCC2)c2c(c1C#N)CC(C)(C)N(C)C2,18µM*,10,-9,8%,16µM*,-3
COc1ccc(Cn2ccc3nc(C)c(C(=O)NCc4ccc(OC)cc4OC)cc3c2=O)cc1,-27%,/,/,8%,-29%,/
CC(C)CC(=O)Nc1ccc(C(=O)COC(=O)CN2C(=O)NC3(CCCCC3C)C2=O)cc1 (stereo not given),-1%,1,1,/,16%,-1
CO[C@H]1C=CO[C@@]2(C)Oc3c(C)c(O)c4c(O)c(cc(O)c4c3C2=O)NC(=O)/C(C)=C\C=C/[C@H](C)[C@H](O)[C@@H](C)[C@@H](O)[C@@H](C)[C@H](OC(C)=O)[C@@H]1C,-4%,/,/,/,-12%,/
O=S(=O)(O)c1cccnc1SCc1ccccc1,-14%,-1,-22,/,-4%,-7
COc1cccc(CN2CC(C(=O)NCCOc3cccnc3)CCC2=O)c1 (stereo not given),-25%,0,5,3%,-20%,-9
CC1CCCN(CCCNC(=O)CCn2nc(-c3ccccc3)ccc2=O)C1 (stereo not given),0%,-12,3,5%,9%,4
O=C(NC1CCN(C(=S)Nc2ccc(F)cc2)CC1)C1CCCCC1,1%,20,3,1%,5%,-11
Brc1ccc(CNc2nc3ccccc3n2CCN2CCCCC2)cc1,?,?,-23,4%,23µM*,-9
Cc1ccc(NC(=O)c2sc(-n3nc(C)c(Cc4ccc(Cl)cc4)c3C)nc2C)cc1,6%,/,/,4%,0%,/
O=C(NCc1cccs1)c1ccc(CSc2nc3cccnc3n2Cc2ccccc2F)cc1,?,/,/,4%,23µM*,/
Cc1cnc(NC(=O)C2COc3ccccc3O2)s1 (stereo not given),21µM*,5,1,-6%,?,-5
Cc1ccc(C(=O)N(Cc2cc3cccc(C)c3nc2N2CCC(O)CC2)C2CC2)cc1,-1%[9.04 µM],/,/,/,13µM*,/
COc1ccc(-c2cnc(N)n2C)cc1,-14%,-18,-9,9%,?,/
COc1ccccc1-c1nc2cc3ccccc3cc2nc1-c1ccccc1OC,?,-13,3,3%,?,2
Cc1ccc2oc(C(=O)NCC(c3ccc(Cl)cc3)N3CCOCC3)c(C)c2c1 (stereo not given),8.2µM*,/,/,4%,10µM*,/
CC(=O)N(Cc1ccc(Cl)cc1)c1cnccn1,0%,16,-23,/,10%,-5
Cn1c(=O)c2c(nc(NCc3ccco3)n2CCc2ccccc2)n(C)c1=O,7.3µM*,-18,-29,-4%,6.5µM*,-11
O=c1oc(/C=C/c2ccc([N+](=O)[O-])s2)nc2ccccc12,?,-62*,-1,0%,?,/
Cc1ccc(-n2nc3c(=O)n(CC(=O)NCCc4ccc(Cl)cc4)nc(C)c3c2C)cc1,?,-8,2,-18%,?,/
CC1(C)N=C(c2cccs2)C(C)(C)N1O,-17%,4,9,5%,-21%,12

# High-throughput results (PubChem)
